Assay outcomes as filed in PubChem BioAssay.
B2AR arrestin: recruits beta-arrestin to the human beta2-adrenergic receptor; P07550; beta-arrestin recruitment to beta2AR, cell-based reporter; Potency, µM (highest dose often 46.1 µM), for the others: top-dose activation, actives largely listed as activators; 330,000 tested, 0.02% active; AID 492947;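 note: potency is the fitted concentration of half-maximal effect; 0% = DMSO controls and full agonism = EC100 isoproterenol or metaproterenol; nearly all actives have a fitted effect of over 65% in size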
Target sequence (P07550 whole entry, looked up): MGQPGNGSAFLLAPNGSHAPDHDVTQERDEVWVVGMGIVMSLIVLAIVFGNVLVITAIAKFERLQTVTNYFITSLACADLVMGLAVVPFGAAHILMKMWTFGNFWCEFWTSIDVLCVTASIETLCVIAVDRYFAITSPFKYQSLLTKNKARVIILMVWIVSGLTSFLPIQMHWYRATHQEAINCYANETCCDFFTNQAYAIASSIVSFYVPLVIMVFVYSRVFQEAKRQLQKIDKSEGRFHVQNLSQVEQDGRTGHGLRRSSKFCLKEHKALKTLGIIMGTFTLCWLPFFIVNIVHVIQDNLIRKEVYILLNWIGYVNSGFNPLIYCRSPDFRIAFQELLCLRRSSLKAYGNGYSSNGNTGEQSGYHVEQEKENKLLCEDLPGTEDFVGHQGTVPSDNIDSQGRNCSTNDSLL
ELG1 repair inh: inhibitors of ELG1-dependent DNA repair in HEK293T cells; HEK293T ELG1-luciferase reporter, luminescence, 16 h; DNA damage induced by 5-fluorouridine; 330,000 tested, 2.3% active; Potency, µM (highest dose often 46.1 µM), for the others: at the top dose activity change, negative = inhibition, most hits filed as inhibitors; note: potency is the fitted concentration of half-maximal effect; nearly all actives have a fitted effect of over 55% in size
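Luminescence from the luciferase reporter, measured 30 min after ONE-Glo reagent at room temperature, was the read-out. Beforehand, 2,000 cells per well were exposed for 16 hr at 37 °C to 5-fluorouridine together with compound or vehicle.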
TSHR antag: antagonists of human thyroid stimulating hormone receptor; P16473; 330,000 tested, 0.2% active; activity change, negative = inhibition, % at 11.5 µM; TSHR-expressing cells, TSH-stimulated cAMP HTRF, 2 h; hits give low values;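 active = activity change below a set negative limit, meaning inhibition stronger than a set level, cut at about -70% in these data; inconclusive = activity change between two set negative limits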
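Freshly harvested TSHR cells receive pin-tooled compound, then EC80 TSH at 4nM final. After 2 hours at 37 deg C, antibody in lysis buffer and cAMP-d2 are added; 30 minutes at ambient temperature precede the HTRF read.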
RORg inh: blocks mouse ROR gamma transcriptional activity. P51450. Drosophila S2 Gal4-RORgamma UAS-luciferase reporter, 20 h. Potency, µM (titrated, usually from 53.6 µM), for inactives: at the highest dose activity change, negative = inhibition, actives largely listed as inhibitors. 310,000 tested, 5.4% active. AID 2551; note: potency is the fitted concentration of half-maximal effect; nearly all actives have a fitted effect of over 60% in size
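In this cell-based reporter format, copper sulfate (700 uM final) drives Gal4–ROR gamma fusion expression from a metallothionein promoter in Drosophila Schneider cells; compounds preincubated 1 hr, reporter read after 20 hr at ambient temperature.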
VP16 counter: counter-screen for ROR gamma inhibitors: Gal4-VP16 reporter; Potency, µM (titrated, usually from 53.6 µM), inactives show at the top dose activity, negative = inhibition, usual class: inhibitors; AID 2546; 310,000 tested, 3.5% active; Drosophila S2 Gal4-VP16 UAS-luciferase, luminescence, 20 h;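 note: Gal4-VP16 expression switched on by copper sulfate through the metallothionein promoter; potency is the fitted concentration of half-maximal effect; nearly all actives have a fitted effect of over 50% in size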
Numbers without * were called inactive; ? = inconclusive; · = no result given; [ ] = remark or other dose. An excerpt weighted towards active compounds, which were near 7.5% of everything screened. Unless noted, calls come from the whole dose curve; as a rule, active = well fitted curve in the direction sought with a large enough effect; inconclusive = small, poorly fitted or top-dose-only effect, or another doubt; inactive = no such curve, though single readings can be large; an effect the other way counts as inactive or inconclusive. Unless noted, % is set by controls: 0 for no effect and ±100 for the full control effect.

SMILES | B2AR arrestin | ELG1 repair inh | TSHR antag | RORg inh | VP16 counter
COc1ccccc1-c1nccc(NCc2cccc(C)c2)n1 | · | · | · | 10.9% | ?
Cc1ccccc1Oc1cc(-n2ncc(Cl)c(Cl)c2=O)ncn1 | 8.0% | 5.8µM* | -89.6* | 1.12µM* | 3.16µM*
C=CCn1c(=NC(=O)c2sc3ccccc3c2Cl)sc2cc(S(N)(=O)=O)ccc21 | -0.2% | 8.5% | 10.9 | ? | ?
COc1cc(OC)c(/C=N/NC(N)=S)cc1Br | -2.1% | ? | -6.9 | 8.91µM* | ?
Cc1ccc(CN(Cc2cc3cc4c(cc3[nH]c2=O)OCCO4)Cc2nnnn2Cc2ccco2)cc1 | 0.8% | 23.1µM* | 0.2 | 1.8% | 1.6%
O=C(Cc1ccccc1)N1CCCC(c2nc(-c3ccc(S(=O)(=O)N4CCCC4)cc3)no2)C1 (centres undefined) | 0.4% | ? | -21.7 | 10.5% | -3.7%
COc1ccc(CN(C)CC(=O)Nc2sc3c(c2C#N)CCC3)cc1OC | 2.9% | ? | -4.2 | ? | -19.3%
O=C(NNC(=S)Nc1ccccc1Cl)c1ccccc1Br | -0.8% | ? | 0.6 | 7.94µM* | ?
CCOC(=O)N1CCC(N2Cc3cccc(C(=O)NCc4ccc(C)cc4)c3C2=O)CC1 | 0.3% | 16.4µM* | 5.9 | 13.2% | 2.9%
CC(C)[C@@H](CC(=O)N[C@@H]1CCCC[C@H]1C(=O)N[C@H](CC(=O)N[C@@H](CCC(=O)O)CC(=O)O)Cc1ccccc1)NC(=O)C[C@H](CO)NC(=O)[C@@H]1CNCC[C@H]1N | · | · | · | 0.4% | -3.6%
COc1ccc2cc(CN(CC3CCCO3)C(=O)Nc3ccccc3OC)c(=O)[nH]c2c1 (centres undefined) | -1.2% | 7.3µM* | -4.8 | 38.7% | -0.4%
O=C(N/N=C/c1ccccn1)c1ccc([N+](=O)[O-])cc1Cl | -0.5% | ? | 0.6 | 11.2µM* | ?
COCCn1c(=NC(=O)c2sc3ccccc3c2Cl)sc2cc(S(N)(=O)=O)ccc21 | -0.2% | ? | -1.9 | 6.0% | ?
COC(=O)c1c(NC(=S)Nc2cc(OC)c(Cl)cc2OC)sc2c1CCCCC2 | -0.5% | 17.4% | 6.1 | 17.1% | ?
CC(C)C[C@@H](CC(=O)N[C@@H](CCC(=O)O)CC(=O)O)NC(=O)[C@@H]1CCCC[C@H]1NC(=O)C[C@H](CCCN)NC(=O)C[C@H](CO)NC(=O)[C@@H]1CCCC[C@H]1N | · | · | · | -25.4% | 9.0%
COc1ccccc1-c1cc(Nc2ccn[nH]2)ncn1 | · | · | · | -8.1% | 29.7%
CCN(CC)S(=O)(=O)c1ccc2oc(C(=O)NCc3ccc(F)cc3)c(C)c2c1 | 0.1% | 11.6µM* | -15.5 | -1.4% | 4.9%
Fc1ccc(CNC(=S)NCc2ccccc2)cc1 | -1.0% | 4.2% | 13.2 | 11.2µM* | ?
CCCCn1nnc(NC(=S)NC(=O)c2cccs2)n1 | 2.5% | ? | -5.8 | 1.12µM* | 1µM*
Cc1ccc(S(=O)(=O)c2nc(S(=O)(=O)c3ccc(C)cc3)c(N3CCN(CCO)CC3)s2)cc1 | -0.5% | ? | 20.6 | -1.2% | -0.6%
COc1ccc(CCN2C(=O)c3ccccc3NC2c2cc(Cl)c(O)c(OC)c2)cc1 (centres undefined) | 0.3% | 7.3µM* | 3.6 | 32.6% | 3.1%
COc1ccc(Cn2c(-c3ccc(OC)cc3)n[nH]c2=S)cc1 | -0.7% | -1.7% | -15.5 | 7.94µM* | -27.1%
O=C(Nc1ccc(Cl)cn1)C1CCN(c2ncnc3c2nc2n3CCCCC2)CC1 | 0.2% | 2.06µM* | -26.5 | ? | ?
COc1ccc2c(c1)CCC/C2=N\Nc1nc(C(=O)NN)cs1 | -0.3% | ? | -4.7 | 3.55µM* | 12.6µM*
O=C(NNC(=O)c1ccccc1Br)c1ccccc1Cl | -0.1% | ? | -4.4 | 24.6% | 2.3%
SMILES | B2AR arrestin | ELG1 repair inh | TSHR antag | RORg inh | VP16 counter
CC(C)C[C@@H](CC(=O)N[C@H](CC(=O)N[C@@H]1CCCC[C@H]1C(=O)N[C@H](CC(=O)N[C@@H](CCC(=O)O)CC(=O)O)Cc1ccccc1)C(C)C)NC(=O)[C@@H]1CCCC[C@H]1N | · | · | · | -17.8% | 2.6%
NNC(=O)CSc1nc(-c2ccccc2)cn1-c1ccccc1 | -0.3% | ? | -8.5 | 5.62µM* | 17.6%
COc1ccc(-c2cc(C(=O)N3CCN(c4ccccc4O)CC3)c3ccccc3n2)cc1 | -1.0% | 19.9% | -16.6 | · | ·
COc1ccc(C(=O)N[C@H](C(=O)NCCCSc2ccccc2)C(C)C)cc1 | 2.1% | ? | -6.6 | · | ·
CCc1sc(C(=O)Nc2ccc(OC)c(S(=O)(=O)N3CCOCC3)c2)cc1C | -0.2% | 8.2µM* | · | · | ·
NC(=O)CSc1nc2c(sc(=S)n2-c2ccccc2)c(=O)[nH]1 | -0.1% | -3.0% | 2.4 | 10.6% | 7.8%
CCNC(=S)Nc1cccc([N+](=O)[O-])c1 | -0.9% | 13.4% | 2.4 | -0.5% | -1.5%
O=C(N/N=C/c1ccccn1)c1cc(-c2ccccc2Cl)n[nH]1 | -0.8% | 2.7% | -10.7 | 15.8µM* | -2.7%[10 µM]
O=C(Oc1ccccc1)N1CCC2(CC1)CN(c1ccncc1)C2 | · | · | · | -19.8% | 2.1%
O=c1cnc2cnc(Nc3ccccc3)nc2n1C1CC1 | · | · | · | ? | -6.0%
O=C(Oc1ccc([N+](=O)[O-])cc1)C1CC(=O)N(c2ccc3c(c2)OCCO3)C1 (centres undefined) | -0.2% | ? | -12.4 | · | ·
CCC(NC(=S)NC1CCCCC1)c1ccc(C)cc1 (centres undefined) | -0.4% | -27.2% | -6.0 | 2.82µM* | 5.01µM*
CC1=NN(c2ccccc2)C(=O)/C1=C/C=C/c1ccccc1 | ? | 20.6µM* | -2.4 | ? | 17.8µM*
Cc1sc(NC(=O)CSc2nnc(-c3ccc(F)cc3)o2)c(C#N)c1C | -0.6% | 2.1% | -18.2 | -25.0% | 6.0%
O=C(Nc1ccc(C(F)(F)F)cc1)c1cnc(N2CCN(c3ccccn3)CC2)c2ccccc12 | -0.2% | 5.17µM* | -19.1 | -7.4% | -11.2%
COc1ccc(CN2C(=NC(=O)C3CCCO3)SC3CS(=O)(=O)CC32)cc1OC (centres undefined) | 0.1% | 6.1% | 18.3 | 2.4% | 5.0%
COC(=O)c1ccc(NC(=S)Nc2ccccc2)cc1 | -0.2% | 25.4% | -0.5 | 11.1% | -1.6%[0.365 µM]
CCC(=O)NC(=S)Nc1c(C)cc(Br)cc1C | 2.9% | -17.9% | -4.7 | 3.16µM* | 7.08µM*
CCOC(=O)N1CCN(C(=S)NC)CC1 | 7.2% | 11.6% | -0.4 | -7.2% | 0.3%
COc1ccc(COC(=O)N/N=C2/C[C@@H](O)[C@@H](O)[C@@H]3[C@@H]4C(=O)N([C@@H](C)c5ccccc5)C(=O)[C@H]4CC[C@H]23)cc1 | · | · | · | 14.3%[10 µM] | -19.6%[10 µM]
O=C(O)c1cccc(CN2C(=O)S/C(=C/c3cccc([N+](=O)[O-])c3)C2=O)c1 | -1.1% | -12.5% | -8.7 | 5.62µM* | 7.08µM*
COCCn1c(SCC(=O)N2CCCCC2)nc2c([nH]c3ccccc32)c1=O | 6.3% | 16.4µM* | 25.0 | 11.0% | 0.3%
C=CCSCC=C | · | · | · | 10.2% | 6.6%
